Bioassay records from PubChem.
HT1080-NT tox: kills 2HG-producing HT-1080-NT fibrosarcoma cells. AID 686970. Potency, µM (series often up to 46.1 µM), without a hit: at the top dose activity, negative = less viability, actives largely listed as cytotoxic. HT-1080-NT fibrosarcoma viability, CellTiter-Glo ATP luminescence, 48 h. 360,000 tested, 1.6% active;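 further: NT is the 2HG producing partner of a matched IDH1 knockdown line; 0% = DMSO-treated cells and -100% = media-only wells without cells; nearly all actives have a fitted effect of over 55% in size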
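Fibrosarcoma NT cells, 750 per well in 5% FBS RPMI, were exposed to compound for 48 hours. Viability: CellTiter-Glo luminescence.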
HT1080 IDH1KD tx: HT-1080 IDH1 knockdown cell toxicity (counter line); HT-1080 IDH1 knockdown viability, ATP luminescence, 48 h; Potency, µM (highest dose often 46.1 µM), for inactives: at the highest dose activity, negative = toxicity, most hits filed as cytotoxic; 360,000 tested, 2% active;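 further: 0% = DMSO wells and -100% = cell-free medium wells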
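Assay cells: HT-1080 with IDH1 knockdown, 750 per well, RPMI/5% FBS. Exposure: 48 h at 37 °C following 2 h pre-incubation. Read: CellTiter-Glo luminescence; fitted concentration-response, curve class assigned.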
SW480 rereplic: induces DNA re-replication in SW480 colon adenocarcinoma cells | SW480 DNA re-replication, Hoechst DNA content imaging, 48 h | Potency, µM (doses to about 46.1 µM), inactives show at the highest dose re-replication activation, actives largely listed as activators | 340,000 tested, 1.8% active; further: % of control where 0% means no effect; nearly all actives have a fitted effect of over 55% in size
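Hoechst fluorescence of nuclei (405 nm excitation, 500-530 nm emission) measured by plate-scanning imager after 48 hr compound exposure at 37 C; re-replication scored as increased number of nuclei with elevated intensity.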
MCF10A rereplic: DNA re-replication induction in MCF 10a cells | Potency, µM (titrated, usually from 46.1 µM), without a hit: at the highest dose activity, positive = re-replication, hits mostly activators | MCF 10A DNA re-replication, Hoechst nuclear intensity, 48 h | 350,000 tested, 2.9% active; further: % of control where 0% means no effect; nearly all actives have a fitted effect of over 50% in size
KB-V1 cytotox: kills drug-selected multidrug resistant KB-V1 cells; 400,000 tested, 3.4% active; Potency, µM (series often up to 46.1 µM), hits mostly cytotoxic; KB-V1 MDR cells viability, CellTiter-Glo, 72 h; AID 1347076; further: on the % scale 0 is the no-effect control and ±100 the full control effect; nearly all actives have a fitted effect of over 60% in size
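KB-V1 MDR subline cells in DMEM (phenol-red free, 10% FBS) exposed to compounds in qHTS concentration series for 72 h at 37 degrees C. Viability read by CellTiter-Glo luminescence; concentration-effect curves fitted after normalization and correction.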
KB-3-1 tox: kills parental KB-3-1 adenocarcinoma cells; KB-3-1 viability, CellTiter-Glo ATP luminescence, 72 h; Potency, µM (doses to about 46.1 µM), most hits filed as cytotoxic; 400,000 tested, 1.4% active; further: on the % scale 0 is the no-effect control and ±100 the full control effect; nearly all actives have a fitted effect of over 60% in size
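Cytotoxicity in the drug-sensitive parental line KB-3-1 was scored as loss of CellTiter-Glo luminescence following 72 h incubation with compound. Values come from curve fitting of normalized concentration-response data.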
* marks the source's active call; other numbers are inactive results; [ ] = another dose, or the depositor's remark. Hits are enriched below; roughly 7.9% of the tested compounds scored in any of these assays. The call rests on the fitted dose curve; in most records, active means well fitted curve in the direction sought with a large enough effect; inconclusive means small, poorly fitted or top-dose-only effect, or another doubt; inactive means no such curve, though single readings can be large; an effect the other way counts as inactive or inconclusive. Potency means the concentration at half of the fitted maximal effect.

What do the screens show for `C=CCOc1c(Br)cc(CNc2ccc(NC(=O)C(C)C)c(OC)c2)cc1OC`?
HT1080-NT tox: inconclusive; HT1080 IDH1KD tx: inconclusive; SW480 rereplic: 18.4µM*; MCF10A rereplic: 5.8µM*; KB-V1 cytotox: 4.11µM*; KB-3-1 tox: inconclusive

What do the screens show for `O=C(Nc1cc(C(F)(F)F)ccc1Cl)c1cc(-c2cccs2)nc2ccccc12`?
KB-V1 cytotox: inactive; KB-3-1 tox: inactive

What do the screens show for `Cc1cc(CNC(=O)C2CCC(=O)N(CCc3cccc(F)c3)C2)nn1C` (stereo not given)?
HT1080-NT tox: -3.4%; HT1080 IDH1KD tx: -1.5%; SW480 rereplic: 0.6%; MCF10A rereplic: 2.3%; KB-V1 cytotox: inactive; KB-3-1 tox: inactive

What do the screens show for `CC1CCCCN1CCCNC(=O)c1ccc2c(c1)sc1nc(-c3ccc(F)cc3)cn12` (stereo not given)?
KB-V1 cytotox: 20.6µM*; KB-3-1 tox: inactive

What do the screens show for `FC(F)(F)c1cc(Nc2ccccc2)nc(-c2ccccn2)n1`?
HT1080-NT tox: 6.9%; HT1080 IDH1KD tx: 15.0%; SW480 rereplic: -24.2%; MCF10A rereplic: inconclusive; KB-V1 cytotox: inactive; KB-3-1 tox: inactive

What do the screens show for `COc1ccc(/C=C2\Sc3ccc(C(=O)NCc4cccnc4)cc3N(C)C2=O)cc1OC`?
HT1080-NT tox: 23.1µM*; HT1080 IDH1KD tx: 23.1µM*; SW480 rereplic: inconclusive; MCF10A rereplic: inconclusive; KB-V1 cytotox: inactive; KB-3-1 tox: inactive

What do the screens show for `c1ccc(Cn2nnc3c(NCc4ccc5c(c4)OCO5)ncnc32)cc1`?
HT1080-NT tox: 0.0%; HT1080 IDH1KD tx: 3.2%; SW480 rereplic: -2.5%; MCF10A rereplic: 7.5%; KB-V1 cytotox: inactive; KB-3-1 tox: inactive

How did CCCCCCCCCCCCCCCC[N+](C)(C)CC do in these assays?
HT1080-NT tox: 16.4µM*; HT1080 IDH1KD tx: 16.4µM*; SW480 rereplic: inconclusive; MCF10A rereplic: inconclusive; KB-V1 cytotox: inactive; KB-3-1 tox: inconclusive

Results for Clc1ccc(COn2c(-c3ccccc3)nc3ccccc32)cc1 ?
HT1080-NT tox: -4.8%; HT1080 IDH1KD tx: 0.0%; SW480 rereplic: inconclusive; MCF10A rereplic: 20.6µM*; KB-V1 cytotox: inconclusive; KB-3-1 tox: inconclusive

What do the screens show for `CC(C)(C)n1nnnc1C(c1cc2ccccc2o1)N(Cc1ccccc1)Cc1ccccc1` (stereo not given)?
HT1080-NT tox: -9.3%; HT1080 IDH1KD tx: inconclusive; KB-V1 cytotox: 20.6µM*; KB-3-1 tox: inconclusive

What do the screens show for `Cc1cccc(CCNC(=O)c2cnc3c(C)cccn3c2=O)c1`?
KB-V1 cytotox: inactive; KB-3-1 tox: inactive

What do the screens show for `O=C(Nc1ccc(N2CCN(C(=O)c3cccs3)CC2)c(Cl)c1)c1ccco1`?
HT1080-NT tox: -4.3%; HT1080 IDH1KD tx: inconclusive; SW480 rereplic: -0.1%; MCF10A rereplic: inconclusive; KB-V1 cytotox: 3.66µM*; KB-3-1 tox: inconclusive

What do the screens show for `N#CNC(=Nc1ccc(F)cc1)SCc1ccccc1`?
HT1080-NT tox: 12.4%; HT1080 IDH1KD tx: -2.6%; SW480 rereplic: 3.66µM*; MCF10A rereplic: inconclusive; KB-V1 cytotox: inactive; KB-3-1 tox: inactive

Results for Cc1cc([N+](=O)[O-])ccc1NC(=O)CCC(=O)N1CCCCC1 ?
HT1080-NT tox: 8.6%; HT1080 IDH1KD tx: 5.6%; SW480 rereplic: -6.7%; MCF10A rereplic: 0.4%; KB-V1 cytotox: inactive; KB-3-1 tox: inactive

What do the screens show for `COc1cccc(/C=N/Nc2ccnc(=O)[nH]2)c1O`?
HT1080-NT tox: inconclusive; HT1080 IDH1KD tx: inconclusive; SW480 rereplic: inconclusive; MCF10A rereplic: inconclusive; KB-V1 cytotox: inconclusive; KB-3-1 tox: 4.61µM*

Results for COc1ccc(CCNC(=O)c2coc(=O)c(Br)c2)cc1 ?
HT1080-NT tox: inconclusive; HT1080 IDH1KD tx: inconclusive; SW480 rereplic: inconclusive; MCF10A rereplic: 5.8µM*; KB-V1 cytotox: inactive; KB-3-1 tox: inconclusive

What do the screens show for `COc1ccc(NC(=O)C2CC(=O)n3ncnc3N2)cc1` (stereo not given)?
HT1080-NT tox: -4.4%[9.24 µM]; HT1080 IDH1KD tx: -24.8%; SW480 rereplic: -4.2%; MCF10A rereplic: -1.9%; KB-V1 cytotox: inactive; KB-3-1 tox: inactive

How did Cc1cc(N)n2nc(C)c(-c3ccc(Cl)cc3)c2n1 do in these assays?
HT1080-NT tox: inconclusive; HT1080 IDH1KD tx: inconclusive; SW480 rereplic: 13.0%; MCF10A rereplic: 23.4%; KB-V1 cytotox: inconclusive; KB-3-1 tox: inactive

Results for O=[N+]([O-])c1ccc(N2CCN(c3ccccc3Cl)CC2)cn1 ?
HT1080-NT tox: 1.2%; HT1080 IDH1KD tx: -4.2%; SW480 rereplic: 15.1%; MCF10A rereplic: 1.2%; KB-V1 cytotox: inconclusive; KB-3-1 tox: 5.17µM*

How did Cc1cccc(C)c1N1CCN(C(c2ccnc3ccccc23)c2nnnn2-c2ccc3c(c2)OCCO3)CC1 (stereo not given) do in these assays?
HT1080-NT tox: inconclusive; HT1080 IDH1KD tx: inconclusive; KB-V1 cytotox: 18.4µM*; KB-3-1 tox: 20.6µM*

Results for O=C1CCCC2=C1C(c1ccsc1)CC(=O)N2c1ccccc1 (stereo not given) ?
HT1080-NT tox: -13.8%; HT1080 IDH1KD tx: 9.0%; SW480 rereplic: 10.9%; MCF10A rereplic: 14.2%; KB-V1 cytotox: 13µM*; KB-3-1 tox: inactive

How did CC1CCCN(C(=O)C2CCN(C(=O)Nc3ccccc3)CC2)C1 (stereo not given) do in these assays?
HT1080-NT tox: 4.1%[9.24 µM]; HT1080 IDH1KD tx: -0.1%; SW480 rereplic: -13.2%; MCF10A rereplic: 13.6%; KB-V1 cytotox: inactive; KB-3-1 tox: inactive

Results for CCC(=O)N1c2ccc(S(=O)(=O)N3CCN(c4ccccc4)CC3)cc2CC1C (stereo not given) ?
KB-V1 cytotox: inactive; KB-3-1 tox: inactive

How did CN(C)S(=O)(=O)c1ccc(Nc2nc(C3CC3)nc3c2nnn3Cc2ccccc2Cl)cc1 do in these assays?
HT1080-NT tox: inconclusive; HT1080 IDH1KD tx: 5.8µM*; SW480 rereplic: 8.5%; MCF10A rereplic: 13.9%; KB-V1 cytotox: inconclusive; KB-3-1 tox: 2.91µM*

What do the screens show for `Cc1cc(=O)[nH]c2ccc(Cl)cc12`?
HT1080-NT tox: 3.7%; HT1080 IDH1KD tx: 2.3%; SW480 rereplic: -2.8%; MCF10A rereplic: -0.3%; KB-V1 cytotox: inconclusive; KB-3-1 tox: 2.31µM*
